Results as given in the supplement of paper PMC10127200.
Counter-ions that a name gives are not always drawn.

Experiments:
Experiment in all cases: Euclidean distance of Cell Painting phenotypic profile (signed KS, 77 features) to DMSO centroid (dimensionless distance); 5 or 10 uM (library dependent); higher = stronger phenotypic change vs DMSO (phenoactivity)
Settings in all cases: 48 h
786-O = tested on: 786-O
Summary of the method: (§1)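 Harmony extracted 77 features from 20X confocal images (9 fields/well) of stained cells, scoring each as a signed Kolmogorov-Smirnov statistic against same-plate vehicle wells. The cells, five cancer lines and a healthy fibroblast line, had received library compounds for 48 h at 10 or 5 uM depending on library, with 0.1% DMSO final. Phenoactivity is the Euclidean distance from each plate-position-corrected, correlation-weighted, top-dose replicate-averaged profile to the median vehicle profile.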

A549 = tested on: A549
Summary of the method: as §1

DU145 = tested on: DU145
Summary of the method: as §1

FB = tested on: FB
Summary of the method: as §1

HEPG2 = tested on: HEPG2
Summary of the method: as §1

OVCAR4 = tested on: OVCAR4
Summary of the method: as §1

Structure (SMILES)	Euclidean distance (786-O)	Euclidean distance (A549)	Euclidean distance (DU145)	Euclidean distance (FB)	Euclidean distance (HEPG2)	Euclidean distance (OVCAR4)
CCCCc1nc(Cl)c(CO)n1Cc1ccc(-c2ccccc2-c2nnn[nH]2)cc1 [Losartan Potassium (DuP 753)]	0.807	0.621	0.847	0.722	0.759	0.893
Cc1nccn1CC1CCc2c(c3ccccc3n2C)C1=O (stereo unspecified) [Ondansetron HCl]	1.31	1.62	1.01	1.16	0.865	0.943
C[n+]1ccccc1C=NO [Pralidoxime Iodide]	1.45	0.771	0.975	0.641	0.434	0.907
O=C(O)CCn1c2c(c3ccccc31)C[C@H](NS(=O)(=O)c1ccc(F)cc1)CC2 [Ramatroban]	0.593	0.487	0.969	0.538	1.42	0.778
O=S(=O)(O)CCS [Mesna]	0.758	0.755	0.968	0.772	2.1	1.22
O=C1CC[C@@H](C(=O)N2CSC[C@H]2C(=O)O)N1 [Pidotimod]	1.14	0.696	0.731	0.833	0.84	0.854
O=c1c2ccccc2nc2n1CCc1c-2[nH]c2ccccc12 [Rutaecarpine]	0.752	1.05	1.52	1.22	1.08	1.48
CO[C@H]1C[C@@H]2CC[C@@H](C)[C@@](O)(O2)C(=O)C(=O)N2CCCC[C@H]2C(=O)O[C@H]([C@H](C)C[C@@H]2CC[C@@H](OC(=O)C(C)(CO)CO)[C@H](OC)C2)CC(=O)[C@H](C)/C=C(\C)[C@@H](O)[C@@H](OC)C(=O)[C@H](C)C[C@H](C)/C=C/C=C/C=C/1C	3.03	1.74	1.55	2.95	1.69	2.08
Nc1ncnc2c1ncn2[C@@H]1O[C@H](CO)[C@@H](O)[C@H]1O [Adenosine]	1.13	2.77	1.12	0.92	0.753	1.22
O=C(O)COc1nn(Cc2ccccc2)c2ccccc12 [Bendazac]	1.07	0.905	1.13	1.39	0.558	1.32
CCCN(CCC)S(=O)(=O)c1ccc(C(=O)O)cc1 [Probenecid]	1.08	0.549	1.42	0.831	0.652	1.69
COc1ccc(-c2coc3cc(O)cc(O)c3c2=O)cc1 [Biochanin A]	0.496	0.937	0.839	0.805	1.1	0.958
CC1(C)S[C@@H]2[C@H](NC(=O)C(c3ccccc3)S(=O)(=O)O)C(=O)N2[C@H]1C(=O)O (stereo partly specified) [Sulbenicillin Sodium]	0.75	0.447	1.14	1.28	0.601	1.09
CC(O)(P(=O)(O)O)P(=O)(O)O [Etidronate]	1.27	1.25	1.1	1.04	0.55	1.15
CN(C)CCCOc1nn(Cc2ccccc2)c2ccccc12 [Benzydamine HCl]	1.26	0.962	1.75	1.24	0.87	1.33
C=C1/C(=C\C=C2/CCC[C@]3(C)[C@@H]([C@H](C)/C=C/[C@H](C)C(C)C)CC[C@@H]23)C[C@@H](O)C[C@@H]1O [Doxercalciferol]	2.73	1.49	6.05	1.9	2.03	1.73
